From the supplement of paper PMC10849652
The full data set covers some 7,900 targets. This sample favours those with a hit. About 0.6% of all pairs of compound and target were hits. Values without a mark were called inactive.

Experiments:
Test in all cases: log2 fold change, soluble protein after heating vs DMSO (PISA); higher = thermal stabilisation; K562 cells, 10 uM, 30 min; active = over 0.2 and 3.5 SD of the protein, either way, in both replicates (recomputed)
[1] = compound: CC1=C(C=C(C=C1)NC(=O)C2=CC(=CC=C2)C(C)(C)C#N)NC3=CC4=C(C=C3)N=CN(C4=O)C
Summary of the method: (§1)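 K562 cells at 2×10^6 cells/mL were treated for 30 min with 10 μM compound, and aliquots were heated for 3 min over 48°C-58°C before pooling. Extraction used PBS with 0.5% NP-40 at 4°C, and soluble protein was the supernatant after 21,000xg for 90 min, measured by TMTpro 16plex LC-MS/MS with channel sums equalised. Thermal stability values, relative to control samples and from duplicates, are log2 fold changes.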

[2] = compound: CC1=C(C=C(C=C1)NC(=O)C2=CC(=CC=C2)N(C)C)NC(=O)C3=CC=C(C=C3)O
Summary of the method: as §1

[3] = compound: CC1=CC=C(C=C1)SC2=C3C=C(SC3=CN=C2)C(=O)N
Summary of the method: as §1

[4] = compound: CC1=NC(=CC=C1)C2=C(N=C(N2)C(C)(C)C)C3=CC4=NC=CN=C4C=C3
Summary of the method: as §1

[5] = compound: CCCCN(Cc1ccc(C(=O)NO)cc1)C(=O)Nc1ccccc1 [Nexturastat A]
Summary of the method: as §1

[6] = compound: CCCS(=O)(=O)Nc1ccc(F)c(C(=O)c2c[nH]c3ncc(-c4ccc(Cl)cc4)cc23)c1F [vemurafenib]
Summary of the method: as §1

[7] = compound: CCCS(=O)(=O)Nc1ccc(F)c(C(=O)c2c[nH]c3ncc(Cl)cc23)c1F
Summary of the method: as §1

[8] = compound: CCCc1cc(C)[nH]c(=O)c1CNC(=O)c1cc(-c2ccnc(N3CCN(C)CC3)c2)cc2c1cnn2C(C)C
Summary of the method: as §1

[9] = compound: CCN(CC)Cc1ccc2cc(COC(=O)Nc3ccc(C(=O)NO)cc3)ccc2c1 [givinostat]
Summary of the method: as §1

[10] = compound: CCN(CCCOc1ccc2c(Nc3cc(CC(=O)Nc4cccc(F)c4)[nH]n3)ncnc2c1)CCOP(=O)(O)O [barasertib]
Summary of the method: as §1

[11] = compound: CC[C@@H]1C(=O)N(C)c2cnc(Nc3ccc(C(=O)NC4CCN(C)CC4)cc3OC)nc2N1C1CCCC1
Summary of the method: as §1

[12] = compound: CC[C@@H]1C(=O)N(C)c2cnc(Nc3ccc(C(=O)N[C@H]4CC[C@H](N5CCN(CC6CC6)CC5)CC4)cc3OC)nc2N1C(C)C [volasertib]
Summary of the method: as §1

[13] = compound: CC[C@H](C)N1C=C(C2=C(C=C(C=C21)C3=CN=C(C=C3)N4CCNCC4)C(=O)NCC5=C(C=C(NC5=O)C)C)C
Summary of the method: as §1

[14] = compound: CC[C@H](C)[C@@H](C(=O)N[C@@H]([C@@H](C)O)C(=O)N[C@@H](CC(C)C)C(=O)[C@]1(CO1)C)NC(=O)[C@H]([C@@H](C)CC)N(C)C(=O)C [epoxomicin]
Summary of the method: as §1

[15] = compound: CCn1c(C(=O)N(C2CC2)C2CC2)cc2c3c(ncn3C)c(Nc3cc(C)n(C)n3)nc21
Summary of the method: as §1

[16] = compound: CCn1cc(-c2ccnc3[nH]c(-c4cccc(CN(C)C)c4)cc23)c(-c2ccc(NC(=O)N(C)C)cc2)n1
Summary of the method: as §1

[17] = compound: CN(C)CC(=O)Nc1ccc2[nH]c(=O)c3ccccc3c2c1
Summary of the method: as §1

[18] = compound: CN(CCOC1=CC=C(C=C1)C[C@H]2C(=O)NC(=O)S2)C3=CC=CC=N3 (racemic) [rosiglitazone]
Summary of the method: as §1

[19] = compound: CN1C2=C(C3=C1C(=O)N(N=C3)CC4=CC(=CC=C4)N)SC(=C2)S(=O)C
Summary of the method: as §1

[20] = compound: CN1CCC(CNc2ccc3ncc(-c4cccc(OC(F)(F)F)c4)n3n2)CC1
Summary of the method: as §1

Sequence of UniProt P31323 (P31323 whole entry, looked up): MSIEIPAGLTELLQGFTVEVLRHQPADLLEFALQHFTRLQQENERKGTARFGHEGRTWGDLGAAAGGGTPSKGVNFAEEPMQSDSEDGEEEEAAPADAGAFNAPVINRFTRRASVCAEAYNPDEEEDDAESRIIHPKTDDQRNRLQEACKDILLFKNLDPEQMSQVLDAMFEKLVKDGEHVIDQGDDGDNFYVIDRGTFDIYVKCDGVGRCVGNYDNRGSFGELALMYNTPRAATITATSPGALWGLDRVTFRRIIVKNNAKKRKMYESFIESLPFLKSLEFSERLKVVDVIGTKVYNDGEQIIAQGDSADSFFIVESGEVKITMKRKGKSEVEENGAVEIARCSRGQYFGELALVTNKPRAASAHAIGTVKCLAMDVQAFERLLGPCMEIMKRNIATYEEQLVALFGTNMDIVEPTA
Sequence of UniProt P10644 (P10644 whole entry, looked up): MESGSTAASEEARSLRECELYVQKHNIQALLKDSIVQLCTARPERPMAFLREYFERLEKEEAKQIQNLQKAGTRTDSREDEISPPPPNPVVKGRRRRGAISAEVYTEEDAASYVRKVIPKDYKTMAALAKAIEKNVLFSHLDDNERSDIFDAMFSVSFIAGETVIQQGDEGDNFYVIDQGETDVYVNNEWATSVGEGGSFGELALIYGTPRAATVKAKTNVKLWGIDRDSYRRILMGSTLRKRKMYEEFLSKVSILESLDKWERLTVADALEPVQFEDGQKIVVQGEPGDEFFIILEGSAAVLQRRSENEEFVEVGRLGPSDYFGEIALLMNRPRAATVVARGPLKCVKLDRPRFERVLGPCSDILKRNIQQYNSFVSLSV
Sequence of UniProt P49642 (P49642 whole entry, looked up): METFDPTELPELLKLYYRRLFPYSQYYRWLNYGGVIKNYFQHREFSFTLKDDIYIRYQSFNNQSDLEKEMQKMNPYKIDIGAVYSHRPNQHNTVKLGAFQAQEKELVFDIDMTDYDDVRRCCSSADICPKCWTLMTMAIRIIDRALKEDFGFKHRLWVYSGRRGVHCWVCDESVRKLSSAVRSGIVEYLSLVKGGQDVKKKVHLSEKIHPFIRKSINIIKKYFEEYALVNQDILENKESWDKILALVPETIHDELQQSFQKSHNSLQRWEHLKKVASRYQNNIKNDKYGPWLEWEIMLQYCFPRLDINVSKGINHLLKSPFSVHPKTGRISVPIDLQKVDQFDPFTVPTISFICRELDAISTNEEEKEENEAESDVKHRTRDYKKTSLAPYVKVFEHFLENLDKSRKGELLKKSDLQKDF
Sequence of UniProt Q8N4L2 (Q8N4L2 whole entry, looked up): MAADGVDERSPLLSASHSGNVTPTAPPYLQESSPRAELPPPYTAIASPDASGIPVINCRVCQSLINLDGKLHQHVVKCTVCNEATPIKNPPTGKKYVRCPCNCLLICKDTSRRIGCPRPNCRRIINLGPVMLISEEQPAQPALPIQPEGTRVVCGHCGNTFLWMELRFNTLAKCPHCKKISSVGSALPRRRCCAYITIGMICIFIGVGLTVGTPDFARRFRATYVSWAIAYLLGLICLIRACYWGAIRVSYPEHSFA
Sequence of UniProt Q9Y3E5 (Q9Y3E5 whole entry, looked up): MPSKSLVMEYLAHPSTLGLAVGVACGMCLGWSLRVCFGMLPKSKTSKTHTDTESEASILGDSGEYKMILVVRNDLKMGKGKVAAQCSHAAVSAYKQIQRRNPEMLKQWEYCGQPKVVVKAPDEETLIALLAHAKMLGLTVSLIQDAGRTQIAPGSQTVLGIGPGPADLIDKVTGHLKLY
Sequence of UniProt P19174 (P19174 whole entry, looked up): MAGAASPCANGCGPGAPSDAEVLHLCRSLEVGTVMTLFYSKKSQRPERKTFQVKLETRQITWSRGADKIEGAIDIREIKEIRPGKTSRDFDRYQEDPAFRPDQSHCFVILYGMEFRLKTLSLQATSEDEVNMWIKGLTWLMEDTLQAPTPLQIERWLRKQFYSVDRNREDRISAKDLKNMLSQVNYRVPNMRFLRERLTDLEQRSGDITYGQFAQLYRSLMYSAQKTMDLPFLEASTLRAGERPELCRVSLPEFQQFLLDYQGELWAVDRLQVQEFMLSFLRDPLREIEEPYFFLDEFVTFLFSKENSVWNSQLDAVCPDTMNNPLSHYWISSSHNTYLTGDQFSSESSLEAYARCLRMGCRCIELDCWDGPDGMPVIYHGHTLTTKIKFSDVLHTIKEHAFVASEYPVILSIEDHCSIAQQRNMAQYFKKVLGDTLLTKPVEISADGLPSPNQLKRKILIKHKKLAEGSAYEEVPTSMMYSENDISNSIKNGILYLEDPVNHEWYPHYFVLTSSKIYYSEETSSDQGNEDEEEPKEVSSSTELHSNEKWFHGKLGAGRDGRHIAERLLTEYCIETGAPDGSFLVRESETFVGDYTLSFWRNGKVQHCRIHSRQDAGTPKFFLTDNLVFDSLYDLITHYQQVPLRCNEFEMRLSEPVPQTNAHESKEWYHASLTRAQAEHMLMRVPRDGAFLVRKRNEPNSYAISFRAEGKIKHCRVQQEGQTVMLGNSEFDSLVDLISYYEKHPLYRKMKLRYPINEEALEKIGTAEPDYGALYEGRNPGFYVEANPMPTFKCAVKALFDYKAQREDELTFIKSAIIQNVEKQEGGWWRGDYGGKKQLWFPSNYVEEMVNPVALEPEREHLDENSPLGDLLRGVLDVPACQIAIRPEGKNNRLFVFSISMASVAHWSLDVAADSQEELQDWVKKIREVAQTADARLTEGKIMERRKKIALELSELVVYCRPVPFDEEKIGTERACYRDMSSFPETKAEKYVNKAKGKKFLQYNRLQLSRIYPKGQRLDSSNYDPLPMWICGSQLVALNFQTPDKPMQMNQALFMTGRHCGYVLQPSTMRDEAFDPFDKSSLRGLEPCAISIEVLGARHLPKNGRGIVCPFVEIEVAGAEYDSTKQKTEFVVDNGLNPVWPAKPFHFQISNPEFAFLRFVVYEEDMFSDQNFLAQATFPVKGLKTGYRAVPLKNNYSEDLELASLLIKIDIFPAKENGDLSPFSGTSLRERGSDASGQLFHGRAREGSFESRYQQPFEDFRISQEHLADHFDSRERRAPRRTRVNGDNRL
Sequence of UniProt Q96KB5 (Q96KB5 whole entry, looked up): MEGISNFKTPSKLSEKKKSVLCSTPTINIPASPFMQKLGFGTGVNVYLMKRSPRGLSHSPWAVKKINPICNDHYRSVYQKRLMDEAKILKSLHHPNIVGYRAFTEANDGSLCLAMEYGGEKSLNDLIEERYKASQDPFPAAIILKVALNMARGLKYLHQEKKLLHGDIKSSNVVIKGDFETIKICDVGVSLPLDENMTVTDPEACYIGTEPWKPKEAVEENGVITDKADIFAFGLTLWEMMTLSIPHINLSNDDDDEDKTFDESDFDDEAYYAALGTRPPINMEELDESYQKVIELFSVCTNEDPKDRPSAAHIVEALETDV
Sequence of UniProt Q9UPN7 (Q9UPN7 whole entry, looked up): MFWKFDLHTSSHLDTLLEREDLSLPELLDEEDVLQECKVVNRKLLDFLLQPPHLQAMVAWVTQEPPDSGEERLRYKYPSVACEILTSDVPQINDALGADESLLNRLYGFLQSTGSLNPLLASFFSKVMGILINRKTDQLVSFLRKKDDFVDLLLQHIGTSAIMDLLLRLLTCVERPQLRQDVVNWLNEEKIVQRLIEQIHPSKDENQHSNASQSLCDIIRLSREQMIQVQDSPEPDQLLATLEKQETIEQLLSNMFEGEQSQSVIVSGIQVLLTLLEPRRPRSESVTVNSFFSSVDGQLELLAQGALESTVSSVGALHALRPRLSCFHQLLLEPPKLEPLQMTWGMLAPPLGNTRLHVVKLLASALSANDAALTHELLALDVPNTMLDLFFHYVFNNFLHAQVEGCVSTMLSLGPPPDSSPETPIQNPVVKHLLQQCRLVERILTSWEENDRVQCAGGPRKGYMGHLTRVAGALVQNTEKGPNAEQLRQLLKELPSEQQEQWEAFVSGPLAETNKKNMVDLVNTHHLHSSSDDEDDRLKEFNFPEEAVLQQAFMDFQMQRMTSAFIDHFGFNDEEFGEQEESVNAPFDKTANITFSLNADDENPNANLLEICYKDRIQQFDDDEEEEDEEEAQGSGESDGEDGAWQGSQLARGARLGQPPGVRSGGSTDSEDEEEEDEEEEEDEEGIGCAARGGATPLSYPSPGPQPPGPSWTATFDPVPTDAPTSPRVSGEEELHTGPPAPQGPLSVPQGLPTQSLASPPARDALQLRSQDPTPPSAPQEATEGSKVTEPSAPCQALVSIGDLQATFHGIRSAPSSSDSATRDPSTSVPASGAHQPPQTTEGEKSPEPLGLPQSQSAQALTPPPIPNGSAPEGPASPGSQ
Sequence of UniProt Q10713 (Q10713 whole entry, looked up): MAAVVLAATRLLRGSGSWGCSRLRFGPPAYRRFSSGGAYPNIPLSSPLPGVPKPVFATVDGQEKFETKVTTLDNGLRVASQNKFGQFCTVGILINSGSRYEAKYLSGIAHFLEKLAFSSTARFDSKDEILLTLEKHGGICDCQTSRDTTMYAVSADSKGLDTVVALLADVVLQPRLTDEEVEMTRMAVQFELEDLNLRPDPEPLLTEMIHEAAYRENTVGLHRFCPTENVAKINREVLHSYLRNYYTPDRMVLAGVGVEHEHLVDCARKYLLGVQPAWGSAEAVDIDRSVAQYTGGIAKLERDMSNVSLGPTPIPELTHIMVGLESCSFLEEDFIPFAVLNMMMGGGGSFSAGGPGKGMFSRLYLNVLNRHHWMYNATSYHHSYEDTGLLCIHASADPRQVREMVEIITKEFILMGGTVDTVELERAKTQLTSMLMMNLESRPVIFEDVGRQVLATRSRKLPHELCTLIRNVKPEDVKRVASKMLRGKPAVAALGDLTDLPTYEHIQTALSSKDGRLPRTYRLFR
Sequence of UniProt P25788 (P25788 whole entry, looked up): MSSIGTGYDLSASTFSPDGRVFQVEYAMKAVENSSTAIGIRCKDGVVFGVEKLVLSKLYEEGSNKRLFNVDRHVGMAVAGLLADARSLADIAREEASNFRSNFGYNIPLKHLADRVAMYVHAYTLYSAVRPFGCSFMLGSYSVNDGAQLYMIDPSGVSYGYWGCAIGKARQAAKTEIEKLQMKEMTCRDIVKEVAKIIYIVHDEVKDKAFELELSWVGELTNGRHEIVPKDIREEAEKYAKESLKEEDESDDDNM

| Target | log2 fold change [1] | log2 fold change [2] | log2 fold change [3] | log2 fold change [4] | log2 fold change [5] | log2 fold change [6] | log2 fold change [7] | log2 fold change [8] | log2 fold change [9] | log2 fold change [10] | log2 fold change [11] | log2 fold change [12] | log2 fold change [13] | log2 fold change [14] | log2 fold change [15] | log2 fold change [16] | log2 fold change [17] | log2 fold change [18] | log2 fold change [19] | log2 fold change [20] |
| --- | --- | --- | --- | --- | --- | --- | --- | --- | --- | --- | --- | --- | --- | --- | --- | --- | --- | --- | --- | --- |
| PRPF40A (UniProt O75400) | 0.016 | 0 | 0.022 | 0.018 | -0.051 | 0.109 | 0.02 | 0.073 | 0.156 | 0 | -0.036 | -0.216 | 0.089 | 0.022 | -0.096 | 0.065 | 0.036 | 0.041 | 0.074 | -0.04 |
| PCNT (UniProt O95613) | -0.104 | 0.068 | -0.117 | -0.116 | 0.007 | -0.122 | -0.103 | -1.05 | 0.255 | 0.045 | 0.08 | 0.131 | -0.147 | -0.177 | -0.105 | -0.002 | -0.101 | 0.05 | 0.158 | -0.567 (active) |
| RAB11FIP1 (UniProt Q6WKZ4) | -0.009 | 0.001 | 0.015 | -0.018 | 0.034 | 0.006 | 0.063 | 0.009 | 0.015 | 0.014 | -0.07 | -0.105 | 0.023 | 0.122 | 0.015 | -0.063 | 0.021 | 0.018 | -0.017 | -0.373 (active) |
| PLCG1 isoform 2 (UniProt P19174) | 0.045 | -0.011 | 0.039 | -0.012 | 0.019 | 0.003 | 0.079 | -0.019 | -0.013 | 0.031 | -0.031 | -0.25 | 0.05 | 0.014 | -0.097 | -0.187 | 0.085 | 0.09 | 0.083 | -0.412 (active) |
| PRKAR1A (UniProt P10644) | 0.15 | -0.051 | 0.059 | -0.103 | 0.053 | -0.028 | -0.085 | 0.203 | 0.055 | -0.01 | 0.213 | -0.054 | -0.068 | -0.122 | 0.071 | 0.001 | 0.023 | -0.032 | 0.132 | 0.705 (active) |
| PRKCA (UniProt P17252) | -0.014 | -0.068 | -0.016 | 0.007 | 0.023 | -0.015 | 0.012 | -0.021 | -0.02 | 0.025 | 0.073 | -0.179 | 0.025 | -0.018 | -0.029 | 0 | 0.017 | 0.032 | -0.15 | -0.29 |
| PRKAR2B (UniProt P31323) | 0.04 | 0.017 | 0.038 | 0.022 | 0.046 | 0.033 | 0.052 | -0.014 | 0 | 0.047 | -0.037 | 0.053 | 0.056 | 0.025 | -0.023 | -0.023 | -0.008 | 0.051 | 0.005 | -0.495 (active) |
| PTRH2 (UniProt Q9Y3E5) | 0.009 | -0.007 | 0.032 | 0.144 | -0.078 | -0.05 | -0.009 | -0.025 | -0.064 | -0.022 | -0.004 | -0.09 | 0.013 | -0.018 | -0.003 | -0.067 | 0.057 | 0.001 | -0.042 | 0.018 |
| PPP6R1 (UniProt Q9UPN7) | 0.014 | 0.023 | 0.022 | 0.036 | -0.1 | 0.08 | 0.018 | -0.001 | -0.018 | -0.025 | -0.098 | -0.297 (active) | 0 | -0.033 | 0.029 | 0.026 | 0.053 | 0.026 | -0.007 | -0.048 |
| PRKCB isoform 2 (UniProt P05771) | 0.005 | -0.014 | -0.003 | 0.01 | -0.01 | 0.009 | -0.007 | 0.002 | 0.001 | 0.015 | -0.068 | -0.213 (active) | 0.04 | 0.03 | -0.005 | -0.06 | 0.006 | 0.007 | -0.054 | -0.135 |
| PRIM1 (UniProt P49642) | 0.02 | -0.083 | 0.061 | -0.004 | 0.162 | 0.042 | 0.1 | 0.074 | 0.031 | 0.056 | -0.097 | -0.249 | 0.093 | 0.088 | -0.072 | -0.018 | 0.117 | 0.048 | 0.052 | -0.12 |
| PDCD6 (UniProt O75340) | 0.013 | 0.039 | -0.001 | 0.032 | -0.032 | -0.025 | 0.023 | -0.089 | -0.017 | 0.004 | -0.157 | -0.283 (active) | -0.006 | 0.031 | -0.005 | -0.01 | 0.007 | 0.025 | -0.041 | -0.057 |
| PIP4P2 (UniProt Q8N4L2) | 0.107 | -0.03 | -0.006 | -0.002 | -0.092 | -0.013 | 0.041 | -0.045 | -0.067 | 0 | -0.092 | -0.054 | -0.07 | -0.192 | 0.053 | 0.004 | -0.018 | 0.008 | -0.016 | -0.375 (active) |
| PSMA3 (UniProt P25788) | 0.01 | 0.027 | -0.025 | 0.013 | -0.039 | -0.001 | -0.019 | -0.011 | -0.011 | -0.034 | 0.067 | 0.134 | -0.025 | -0.169 | 0.043 | 0.002 | -0.003 | -0.039 | -0.027 | 0.046 |
| PBK (UniProt Q96KB5) | 0.01 | -0.056 | 0.069 | -0.001 | 0.037 | 0.124 | 0.14 | 0.144 | 0.143 | 0.145 | -0.18 | -0.601 (active) | 0.121 | -0.005 | -0.086 | -0.026 | 0.091 | 0.092 | 0.053 | -0.187 |
| PMPCA (UniProt Q10713) | 0.046 | -0.049 | 0.014 | 0.006 | -0.102 | 0.025 | 0.037 | -0.006 | -0.019 | -0.027 | 0.018 | 0.158 | 0.021 | 0.029 | 0.016 | -0.095 | 0.013 | 0.024 | -0.124 | 0.138 |
